Screening results from PubChem.
HP1b chromo inh: inhibitors of HP1-beta chromodomain binding to methylated histone tails. AID 540317. P83916. 390,000 compounds, 0.56% hits. Potency, µM (top dose mostly 114 µM), for inactives: at the highest dose activity change, negative = inhibition, actives largely listed as inhibitors. AlphaScreen HP1-beta / biotin-H3K9me3 peptide binding; further: nearly all actives have a fitted effect of over 70% in size
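HP1-beta protein (50 nM final) preincubated 30 min at room temperature with biotinylated H3(1-18)K9me3 peptide (50 nM) in PBS pH 7.4, 0.01% Tween-20, then compound added for 30 min. AlphaScreen streptavidin donor/nickel chelate acceptor beads (10 ug/mL final), 30 min dark, luminescence read.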
G9a inh: inhibitors of human histone lysine methyltransferase G9a | 350,000 compounds, 8.8% hits | Q96KQ7 | G9a H3K9 monomethylation, AlphaScreen, 2 h | AID 504332 | Potency, µM (highest dose often 102 µM), without a hit: top-dose activity, negative = inhibition, usual class: inhibitors; further: on the % scale 0 is the no-effect control and ±100 the full control effect; nearly all actives have a fitted effect of over 75% in size
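AlphaScreen detection with an anti-monomethyl H3K9 antibody quantified product after a 2 h room-temperature reaction containing 500 nM biotinylated H3K9 peptide, 20 µM SAM and 20 nM enzyme, which had been preincubated 15 min with compound.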
BAZ2B block: inhibitors of human BAZ2B bromodomain | Q9UIF8 | AlphaScreen BAZ2B-H3K14Ac peptide displacement | Potency, µM (series often up to 114 µM), for inactives: at the top dose activity change, negative = inhibition, actives largely listed as inhibitors | 360,000 compounds, 4.4% hits | AID 504333; further: on the % scale 0 is the no-effect control and ±100 the full control effect; nearly all actives have a fitted effect of over 60% in size
Target sequence (Q9UIF8 whole entry, looked up): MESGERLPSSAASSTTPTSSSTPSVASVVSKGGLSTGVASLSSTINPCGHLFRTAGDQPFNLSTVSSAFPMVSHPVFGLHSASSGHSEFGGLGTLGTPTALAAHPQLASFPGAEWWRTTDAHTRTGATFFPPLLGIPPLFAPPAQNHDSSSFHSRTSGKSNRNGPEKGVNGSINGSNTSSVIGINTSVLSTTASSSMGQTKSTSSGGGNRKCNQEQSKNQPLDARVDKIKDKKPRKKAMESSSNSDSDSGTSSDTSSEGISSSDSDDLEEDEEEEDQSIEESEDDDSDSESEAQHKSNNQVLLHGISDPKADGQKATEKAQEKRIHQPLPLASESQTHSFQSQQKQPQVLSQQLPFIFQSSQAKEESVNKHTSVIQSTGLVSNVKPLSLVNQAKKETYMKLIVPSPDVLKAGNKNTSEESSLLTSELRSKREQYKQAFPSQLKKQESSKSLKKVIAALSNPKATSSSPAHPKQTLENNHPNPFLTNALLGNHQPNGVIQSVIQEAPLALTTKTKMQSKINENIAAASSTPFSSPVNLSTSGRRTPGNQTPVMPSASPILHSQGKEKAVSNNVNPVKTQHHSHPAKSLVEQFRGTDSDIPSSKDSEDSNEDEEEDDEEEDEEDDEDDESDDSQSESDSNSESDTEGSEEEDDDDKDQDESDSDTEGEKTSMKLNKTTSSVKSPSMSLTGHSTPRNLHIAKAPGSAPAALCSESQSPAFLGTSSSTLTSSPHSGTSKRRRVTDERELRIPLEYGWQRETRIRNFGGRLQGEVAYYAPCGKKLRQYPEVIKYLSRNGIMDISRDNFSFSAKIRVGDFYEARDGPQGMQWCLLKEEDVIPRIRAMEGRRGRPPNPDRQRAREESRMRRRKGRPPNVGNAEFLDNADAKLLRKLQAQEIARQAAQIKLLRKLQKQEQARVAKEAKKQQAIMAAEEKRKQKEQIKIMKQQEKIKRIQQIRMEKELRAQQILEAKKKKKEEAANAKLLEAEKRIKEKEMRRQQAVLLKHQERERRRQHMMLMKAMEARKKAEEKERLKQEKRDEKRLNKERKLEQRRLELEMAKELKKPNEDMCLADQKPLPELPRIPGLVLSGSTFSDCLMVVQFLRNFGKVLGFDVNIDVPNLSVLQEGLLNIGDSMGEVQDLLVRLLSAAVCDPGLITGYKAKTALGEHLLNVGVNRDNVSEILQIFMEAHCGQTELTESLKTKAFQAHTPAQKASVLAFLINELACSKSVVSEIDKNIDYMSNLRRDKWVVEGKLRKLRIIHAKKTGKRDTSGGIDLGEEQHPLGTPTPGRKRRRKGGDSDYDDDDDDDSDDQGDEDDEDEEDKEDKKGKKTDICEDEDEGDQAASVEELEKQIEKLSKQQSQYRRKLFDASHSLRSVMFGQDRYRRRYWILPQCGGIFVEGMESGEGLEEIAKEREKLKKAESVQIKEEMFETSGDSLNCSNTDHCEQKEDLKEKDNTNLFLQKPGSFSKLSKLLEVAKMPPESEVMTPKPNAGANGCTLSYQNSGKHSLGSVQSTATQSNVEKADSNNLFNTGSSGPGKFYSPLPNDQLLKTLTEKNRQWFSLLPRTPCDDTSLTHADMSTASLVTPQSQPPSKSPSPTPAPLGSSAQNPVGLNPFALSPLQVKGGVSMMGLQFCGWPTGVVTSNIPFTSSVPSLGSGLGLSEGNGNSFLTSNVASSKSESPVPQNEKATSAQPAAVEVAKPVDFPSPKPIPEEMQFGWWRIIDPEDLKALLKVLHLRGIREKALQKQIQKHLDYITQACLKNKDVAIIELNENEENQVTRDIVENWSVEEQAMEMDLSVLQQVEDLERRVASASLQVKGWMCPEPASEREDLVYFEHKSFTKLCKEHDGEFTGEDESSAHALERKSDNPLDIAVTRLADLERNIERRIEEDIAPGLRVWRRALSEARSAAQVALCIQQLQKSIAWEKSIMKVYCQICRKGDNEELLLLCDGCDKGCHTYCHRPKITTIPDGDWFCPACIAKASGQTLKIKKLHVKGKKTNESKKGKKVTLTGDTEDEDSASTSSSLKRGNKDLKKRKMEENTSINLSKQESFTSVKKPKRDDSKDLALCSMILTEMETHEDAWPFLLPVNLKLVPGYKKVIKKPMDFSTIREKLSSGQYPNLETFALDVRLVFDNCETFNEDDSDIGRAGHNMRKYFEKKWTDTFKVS
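Multi-concentration screen (max 110 uM) measuring displacement of acetylated histone H3 peptide from BAZ2B by AlphaScreen, using 50 nM protein, 50 nM peptide and 10 ug/mL streptavidin donor plus Ni-chelate acceptor beads.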
JMJD2A Tudor inh: blocks the human JMJD2A Tudor domain; 390,000 compounds, 4.4% hits; Potency, µM (doses to about 114 µM), for inactives: top-dose activity change, negative = inhibition, usual class: inhibitors; AlphaScreen JMJD2A-Tudor / H3K4me3 peptide binding; O75164; further: on the % scale 0 is the no-effect control and ±100 the full control effect; nearly all actives have a fitted effect of over 50% in size
GLS inhibitor: glutaminase GLS (human) inhibition. O94925. GLS enzymatic activity, qHTS titration. Potency, µM (titrated, usually from 45.5 µM), for the others: at the top dose activity change, negative = inhibition, usual class: inhibitors. 410,000 compounds, 0.21% hits; further: on the % scale 0 is the no-effect control and ±100 the full control effect
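Read-out is an Amplex red fluorescence increase coupled through glutamate oxidase and HRP, measured before and after 30 min room-temperature incubation. hKGA is in 45 mM KH2PO4 (pH 8.2) with 0.02% Tween-20; glutamine added as 1mM solution.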
The depositor's hits bear a star; ? = inconclusive; / = not tested or not shown; [ ] = dose if it differs, or a comment. In the library only some 10% were active in any assay of this set; here they are far more common. The call rests on the fitted dose curve; in most records, active means well fitted curve in the direction sought with a large enough effect; inconclusive means small, poorly fitted or top-dose-only effect, or another doubt; inactive means no such curve, though single readings can be large; an effect the other way counts as inactive or inconclusive. Potency means the concentration at half of the fitted maximal effect.

SMILES	HP1b chromo inh	G9a inh	BAZ2B block	JMJD2A Tudor inh	GLS inhibitor
Cc1ccc2[nH]c(O)c(N=NC(=O)c3ccc(NS(=O)(=O)c4cccs4)cc3)c2c1	23.5%	5.6%[12.7 µM]	-37.4%	?	-1.1%
CC1=CC(C)(C)N(C(=O)CSc2nncn2C)c2ccccc21	27.3%	13.4%[59 µM]	8.1%	-6.7%	-3.1%
C[C@@]12C(=O)Nc3ccccc3C(=O)N1[C@H]1c3cc(Cl)ccc3OC[C@@H]1[C@@H]2c1ccccc1	35.1%	/	/	-27.1%	-2.6%
S=c1[nH]ccn1CCc1ccccc1	-28.0%	10µM*	27.1%	?	-0.3%
CCCOc1ccccc1OCC(=O)Nc1cc(Cl)ccc1-n1cncn1	18.3%	44.7µM*	4.9%	-0.7%	1.4%
CC[C@@H]1[C@H]2CCCC(=O)N3CC[C@@H](C[C@@H]1OC(=O)Nc1ccccc1)[C@@H]23	15.8%	11.9%	5.0%	-6.2%	-4.1%
CCOC(=O)c1cnc2c(Cl)cc(Cl)cc2c1Nc1cc(C(=O)O)ccc1C	18.3%	-41.2%[59 µM]	-14.5%	-20.8%	4.2%
Cc1ccc(Sc2oc(/C=N/n3cnnc3)cc2Br)cc1	9.6%	-34.1%	-0.2%	-21.9%	8.91µM*
O=C(N=C1c2ccccc2CN1c1ccc(F)c(F)c1)c1cccnc1	37.3%	-29.9%	-10.1%	-14.1%	-0.2%
O=C(NCc1cccs1)c1cccnc1SCCS(=O)(=O)c1ccc(C(F)(F)F)cn1	40.5%	15.8µM*	2.3%	-15.5%	1.6%
CCN(CC)C1CCN(C(=O)c2ccc(OC3CCN(Cc4ccccn4)CC3)cc2)C1 (stereo not given)	19.9%	-13.8%	-9.1%[57.1 µM]	-13.4%	7.5%
O=C(NC1CCCCC1)C(c1ccncc1)N(C(=O)Cn1nnc(-c2cccs2)n1)C1CCCC1 (stereo not given)	4.8%	22.4µM*	4.1%	-27.6%	-0.4%
CCc1ccc(/C(C)=N/NC(=O)CNC(=O)/C=C/c2ccccc2OC)cc1	2.4%	18.8%	5.0%	-9.3%	6.4%
CCN(CC)S(=O)(=O)c1ccc(C)c(NC(=O)COc2ccc(Cl)cc2Br)c1	39.8%	44.7µM*	-28.9%	-15.0%	-5.0%
CCC(C)(C)n1nnnc1C(c1cc2ccc(OC)cc2[nH]c1=O)N1CCc2ccccc2C1 (stereo not given)	39.0%	2.51µM*	-13.6%	-29.5%	-11.3%
CCC(=O)NNC(=S)NC(=O)c1ccc(C)cc1	24.5%	10.6%[0.501 µM]	13.7%	?	-3.5%
COC(=O)c1c(C(=O)OC)c2cccc3cc(-c4ccccc4)c4ccc1c4n32	?	?	2.51µM*	8.91µM*	-4.4%
O=C(Nc1cccc(Cl)c1)c1cc(N=Nc2ccc([N+](=O)[O-])cc2Cl)ccc1O	?	2.82µM*	2.82µM*	4.47µM*	-2.0%
COc1cc(N(C(C)=O)c2ccc(O)cc2)c2ncccc2c1	/	/	/	/	-3.8%
CC(C)(C)SC(=O)CC1NS(=O)(=O)OCC1NC(=O)OCC(Cl)(Cl)Cl (stereo not given)	25.7%	-12.7%	7.9%	-7.2%	-0.8%
O=C(N/N=C/c1ccc(N2CCOCC2)cc1)c1cccs1	2.7%	-8.7%	-17.4%	-20.6%	17.9%
COc1ccc(/C=C2\SC(=S)N(Cc3cccnc3)C2=O)cc1C	-51.5%	11.2µM*	10µM*	?	6.1%
COc1cc(C(=O)NCC(=O)N/N=C/c2ccc(-c3cccc([N+](=O)[O-])c3)o2)cc(OC)c1OC	17.8%	10µM*	-23.1%	-22.1%	-11.3%
O=C(Nc1ccccc1)c1ccc2nc(-c3ccco3)c(-c3ccco3)nc2c1	?	?	-34.4%	50.1µM*	-18.3%
COc1ccc(CN2CCCCC2c2cccnc2)c(OC)c1C (stereo not given)	14.3%	79.4µM*	?	-32.5%	-10.1%
SMILES	HP1b chromo inh	G9a inh	BAZ2B block	JMJD2A Tudor inh	GLS inhibitor
Cc1ccc2nc(C3CCN(CC(=O)N4CCCCCC4)CC3)[nH]c2c1	15.8%	10.4%[59 µM]	8.8%	-20.4%	-1.4%
CC(=O)C1=C(O)C(=O)N(c2ccc(O)cc2)C1c1ccccc1F (stereo not given)	8.3%	79.4µM*	1.7%	-19.6%	27.3%
O=C(O)CC(SCC(=O)Nc1ccc(Cl)c(S(=O)(=O)N2CCOCC2)c1)C(=O)O (stereo not given)	58.4%	-44.2%	-2.3%	-8.1%	1.7%
CCC1=[N+](C)CCn2c(C)ccc21	8.8%	1.78µM*	5.1%	?	-1.7%
O=C(O)c1cccnc1SCc1ccccc1Cl	44.5%	/	-7.1%	1.0%	10.1%
O=C(CCCN=C1NS(=O)(=O)c2ccccc21)OCc1ccc(F)cc1	21.0%	2.3%	17.8%	1.4%	7.3%
CCOc1ccccc1-n1c(=S)sc2c(=O)n(-c3ccc(C)cc3)c(=S)[nH]c21	-17.7%	10µM*	-23.1%	?	-1.9%
CSc1nsc(SCC(=O)NCc2ccccc2)n1	31.3%	39.8µM*	0.4%	-14.7%	6.5%
Clc1ccccc1N=Nc1ccccn1	-20.6%	/	/	?	-9.4%
Cc1ccc(NC(=O)CCS(=O)(=O)c2cccc3nonc23)c(Cl)c1	18.0%	14.4%	-1.6%	1.1%	-5.3%
Cc1ccc2[nH]c(=O)c(CN(Cc3nnnn3Cc3ccccc3)C3CCCC3)cc2c1	9.4%	8.91µM*	-2.6%	-27.5%	29.9%
Cc1cccc(NC(=O)CSc2nccn2Cc2ccco2)c1	4.9%	/	?	-27.7%	9.6%
COc1ccc(N2CCN(CC(=O)Nc3nc(C)cs3)CC2)cc1	39.8µM*	3.55µM*	11.2µM*	5.62µM*	-11.7%
CCOc1ccc(CCNC(=O)CCCn2c(=O)c3cccn3c3ccccc32)cc1	10.2%	-4.8%[59 µM]	3.1%	-12.5%	-4.4%
O=C1Cc2cc(S(=O)(=O)Nc3ccc(F)cc3Cl)ccc2N1	41.3%	?	14.3%	7.1%	-10.5%
CCCCNC(=O)CCCn1c(=S)[nH]c2cc3c(cc2c1=O)OCO3	41.0%	-21.8%[59 µM]	8.6%	-14.9%	-9.8%
COc1ccc2[nH]c(O)c(N=NC(=O)Cc3cccs3)c2c1	-24.4%	-119.9%[59 µM]	35.5µM*	28.2µM*	-3.8%
Cc1ccc([C@H]2C[C@H](n3cc(C4CC4)nn3)[C@@H](O)CN2C(=O)c2cccs2)cc1	/	/	/	/	-3.3%
OC[C@H](S)CS	/	1µM*	/	/	1.8%
CNC(=O)c1cc2ccc(OC)cc2oc1=O	17.8%	?	-0.7%	6.4%	4.8%
CC(C)(C)c1cc(-n2ccnc2)n2ncc(-c3ccc(Cl)cc3)c2n1	37.4%	-0.5%[59 µM]	-4.2%	6.2%	-18.7%
CC1=C(C(=O)OCc2ccccc2)C(c2ccccc2-c2ccccc2)NC(=O)N1CCCCCC(=O)O (stereo not given)	4.5%	50.1µM*	50.1µM*	?	-15.6%
O=[N+]([O-])c1cc([N+](=O)[O-])c(Oc2cc(Cl)ccc2Cl)cc1NC1CCCCCCC1	1.9%	39.8µM*	?	?	-0.2%
CCC(C)n1c(S(=O)(=O)O)nc2ccccc21 (stereo not given)	32.8%	79.4µM*	?	-13.2%	-4.3%
CCOC(=O)C1CCCN(C(=O)c2cc3c(=O)[nH]c4ccc(C)cc4c3s2)C1 (stereo not given)	13.8%	?	-12.7%	-21.2%	-5.6%
